# Reference: the supplement of paper PMC4022240
# ± gives the standard deviation.
# T1: HaloTag-ATRX ADD domain (163-292)
# T1 chain: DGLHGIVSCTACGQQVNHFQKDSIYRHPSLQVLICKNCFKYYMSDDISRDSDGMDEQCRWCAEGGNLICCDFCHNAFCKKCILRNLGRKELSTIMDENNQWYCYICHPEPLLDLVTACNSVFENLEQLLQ
# B1: Unmod H1 variant L N K K A S S V E T K P G (peptide)
# chain: LNKKASSVETKPG
# B2: Unmod H1 variant S K K S V K T P K K A K K (peptide)
# chain: SKKSVKTPKKAKK
# B3: Unmod H1 variant I K L G I K S L V S K G T (peptide)
# chain: IKLGIKSLVSKGT
# B4: Unmod H1 variant K K L K K A T G A S K K S (peptide)
# chain: KKLKKATGASKKS
# B5: Unmod H1 variant T K T K A T G A S K K L K (peptide)
# chain: TKTKATGASKKLK
# B6: Unmod H1 variant G T G A S G S F K L N K K (peptide)
# chain: GTGASGSFKLNKK
# B7: Unmod H1 variant S K G T L V Q T K G T G A (peptide)
# chain: SKGTLVQTKGTGA
# B8: Unmod H1 variant K S S K N P K K P K T V K (peptide)
# chain: KSSKNPKKPKTVK
# B9: Unmod H1 variant A S A A P E K P L A G K K (peptide)
# chain: ASAAPEKPLAGKK
# B10: Unmod H1 variant K T V K P K K V A K S P A (peptide)
# chain: KTVKPKKVAKSPA
# Target: T1, HaloTag-ATRX ADD domain (163-292)
# Test: peptide microarray binding signal (635 nm), min-max normalized on array (fraction of array maximum); higher = stronger binding
# Settings: peptide region: Unmod H1 variant; binder concentration: 50 nM
# Procedure, shortened: (§1)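 Arrays carried histone 13-mer peptide–cellulose conjugates printed in triplicate on nitrocellulose alongside a Cy3 tracer. After overnight blocking at 4°C, they were incubated for 1 h at 4°C with biotin-labelled HaloTag reader fusions (10 nM to 1 μM) plus streptavidin-Alexa Fluor 647, or with rabbit histone antibodies (1:10,000 to 1:2,000) plus anti-rabbit Alexa 647. Scanning on an Axon GenePix 4000B used 635 nm for signal and 532 nm for misprints. The binding signal reported is each triplicate's mean spot intensity after per-library min-max scaling.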
row,Binder,peptide microarray binding signal
1,B1,0.0199 ± 0.0032
2,B2,0.0224 ± 0.0075
3,B3,0.0221 ± 0.0027
4,B4,0.0152 ± 0.00029
5,B5,0.032 ± 0.02
6,B6,0.01633 ± 0.00015
7,B7,0.0193 ± 0.0038
8,B8,0.0196 ± 0.0037
9,B9,0.0171 ± 0.0014
10,B10,0.0149 ± 0.00058

# Same assay, conditions: peptide region: Unmod H1 variant; binder concentration: 500 nM
row,Binder,peptide microarray binding signal
1,B1,0.0256 ± 0.00069
2,B2,0.00633 ± 9.9e-05
3,B3,0.0236 ± 0.00098
4,B4,0.00691 ± 0.0006
5,B5,0.0136 ± 0.00069
6,B6,0.00986 ± 0.0013
7,B7,0.0147 ± 0.00052
8,B8,0.0061 ± 0.00013
9,B9,0.0163 ± 0.00078
10,B10,0.0041 ± 5.8e-05

# Target: HaloTag-ING2 PHD (mouse Ing2 200-280)
# Test: as above
# Settings: peptide region: Unmod H1 variant; binder concentration: 10 nM
# Procedure, shortened: as §1
row,Binder,peptide microarray binding signal
1,B1,0.00776 ± 0.0013
2,B2,0.00113 ± 3.2e-05
3,B3,0.00656 ± 0.00055
4,B4,0.00161 ± 6.7e-05
5,B5,0.00257 ± 9.1e-05
6,B6,0.00251 ± 5.1e-05
7,B7,0.003939 ± 2.1e-05
8,B8,0.00185
9,B9,0.00603 ± 0.00016
10,B10,0.001552 ± 9.3e-06

# Same assay, conditions: peptide region: Unmod H1 variant; binder concentration: 100 nM
row,Binder,peptide microarray binding signal
1,B1,0.0114 ± 0.00013
2,B2,0.00206 ± 0.00011
3,B3,0.0191 ± 0.0018
4,B4,0.0034 ± 0.00046
5,B5,0.00829 ± 0.00095
6,B6,0.00539 ± 0.00089
7,B7,0.0162 ± 0.0012
8,B8,0.003543 ± 3.1e-05
9,B9,0.0206 ± 0.0028
10,B10,0.00369 ± 0.00015

# Target: anti-H3K4me3 antibody ab8580
# Test: as above
# Settings: peptide region: Unmod H1 variant; binder concentration: 1:2,000 dilution
# Procedure, shortened: as §1
row,Binder,peptide microarray binding signal
1,B1,0.00126 ± 7.1e-05
2,B2,0.000359 ± 9.7e-06
3,B3,0.00147 ± 3.9e-05
4,B4,0.000396 ± 1.2e-05
5,B5,0.000642 ± 2.2e-05
6,B6,0.000547 ± 1.9e-05
7,B7,0.000812 ± 6.2e-05
8,B8,0.000774 ± 1.4e-05
9,B9,0.00151 ± 4.1e-05
10,B10,0.0005286 ± 5.1e-06

# Same assay, conditions: peptide region: Unmod H1 variant; binder concentration: 1:10,000 dilution
row,Binder,peptide microarray binding signal
1,B1,0.00165 ± 3.2e-05
2,B2,0.000628 ± 6.7e-06
3,B3,0.00262
4,B4,0.000856 ± 8.9e-06
5,B5,0.001027 ± 1e-05
6,B6,0.00114 ± 3e-05
7,B7,0.0012 ± 2.4e-05
8,B8,0.000913
9,B9,0.00262 ± 0.00011
10,B10,0.000799 ± 8.3e-06

# Target: anti-H3K9me3 antibody ab8898
# Test: as above
# Settings: peptide region: Unmod H1 variant; binder concentration: 1:2,000 dilution
# Procedure, shortened: as §1
row,Binder,peptide microarray binding signal
1,B1,0.000921 ± 2e-05
2,B2,0.000121 ± 1.3e-06
3,B3,0.00109 ± 2.9e-05
4,B4,0.000257 ± 2.5e-05
5,B5,0.000181
6,B6,0.0003926 ± 3.9e-06
7,B7,0.000211 ± 2.2e-06
8,B8,0.000181
9,B9,0.000891 ± 5.9e-05
10,B10,0.000121 ± 2.7e-06

# Same assay, conditions: peptide region: Unmod H1 variant; binder concentration: 1:10,000 dilution
row,Binder,peptide microarray binding signal
1,B1,0.00127 ± 4.6e-05
2,B2,0.000577 ± 6.2e-06
3,B3,0.001441 ± 1.4e-05
4,B4,0.000461
5,B5,0.000519 ± 5.6e-06
6,B6,0.00121 ± 3.2e-05
7,B7,0.00075 ± 7.9e-06
8,B8,0.00075 ± 7.9e-06
9,B9,0.00115 ± 2e-05
10,B10,0.000461
